Rows were chosen to be rich in hits. Some 3.2% of all compounds tested hit in one or more screens of this group.
MEKK3 PB1 HTS = raises or lowers MEK5 binding to the human MEKK3 PB1 domain | Q99759 | bead-based flow cytometry, Alexa488-MEK5 binding to MEKK3; actives lie on both sides; 0 = blocked by unlabeled MEK5, 100 = vehicle | binding response (% of control), % at 10 µM | 1.4% of 290,000 active | AID 1529;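 active = binding response more than 3 SD above or below the average of its plate-row segment, actives on both sides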;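 also: Alexa488 bead fluorescence after subtracting the streptavidin-only scavenger bead signal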
MEKK2 mut-MEK5 = signal of MEK5 binding to mutant human MEKK2 PB1 domain; bead flow cytometry, Alexa488-MEK5 binding to MEKK2 mutant; percent response, % at 10 µM; AID 1530; 0.35% of 290,000 active; in the data active = percent response above about 24%, passing the limit was not always enough
MEKK2wt PB1 HTS = raises or lowers MEK5 binding to wildtype human MEKK2 PB1 domain; 1.1% of 290,000 active; Q9Y2U5; bead flow cytometry, Alexa488-MEK5 binding to MEKK2 WT; actives lie on both sides; AID 1531; binding response (% of control), % at 10 µM; in the data active = binding response below about 67% or above about 130%
SKN-1 block = inhibitors of C. elegans SKN-1; inhibition, % at 21.8 µM; 0.49% of 360,000 active; C. elegans VP596 Pgst-4::GFP/RFP ratio, acrylamide-induced, 24 h;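 active = interference check ratio from 0.5 to 1.5 plus GFP to RFP signal ratio inhibition reaching or exceeding a fixed threshold, cut at about 30% in these data, passing the limit was not always enough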
CendR NRP1 mod = alters CendR peptide binding to human NRP-1. O14786. FAM-RPARPAR peptide binding to NRP-1, fluorescence polarization. inhibition, % at 25 µM. 0.85% of 360,000 active;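 active = inhibition or corrected inhibition above about 18%, plus a signal ratio from 0.5 to 1.5, limit read from the data, passing the limit was not always enough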
Target sequence (O14786 whole entry, looked up): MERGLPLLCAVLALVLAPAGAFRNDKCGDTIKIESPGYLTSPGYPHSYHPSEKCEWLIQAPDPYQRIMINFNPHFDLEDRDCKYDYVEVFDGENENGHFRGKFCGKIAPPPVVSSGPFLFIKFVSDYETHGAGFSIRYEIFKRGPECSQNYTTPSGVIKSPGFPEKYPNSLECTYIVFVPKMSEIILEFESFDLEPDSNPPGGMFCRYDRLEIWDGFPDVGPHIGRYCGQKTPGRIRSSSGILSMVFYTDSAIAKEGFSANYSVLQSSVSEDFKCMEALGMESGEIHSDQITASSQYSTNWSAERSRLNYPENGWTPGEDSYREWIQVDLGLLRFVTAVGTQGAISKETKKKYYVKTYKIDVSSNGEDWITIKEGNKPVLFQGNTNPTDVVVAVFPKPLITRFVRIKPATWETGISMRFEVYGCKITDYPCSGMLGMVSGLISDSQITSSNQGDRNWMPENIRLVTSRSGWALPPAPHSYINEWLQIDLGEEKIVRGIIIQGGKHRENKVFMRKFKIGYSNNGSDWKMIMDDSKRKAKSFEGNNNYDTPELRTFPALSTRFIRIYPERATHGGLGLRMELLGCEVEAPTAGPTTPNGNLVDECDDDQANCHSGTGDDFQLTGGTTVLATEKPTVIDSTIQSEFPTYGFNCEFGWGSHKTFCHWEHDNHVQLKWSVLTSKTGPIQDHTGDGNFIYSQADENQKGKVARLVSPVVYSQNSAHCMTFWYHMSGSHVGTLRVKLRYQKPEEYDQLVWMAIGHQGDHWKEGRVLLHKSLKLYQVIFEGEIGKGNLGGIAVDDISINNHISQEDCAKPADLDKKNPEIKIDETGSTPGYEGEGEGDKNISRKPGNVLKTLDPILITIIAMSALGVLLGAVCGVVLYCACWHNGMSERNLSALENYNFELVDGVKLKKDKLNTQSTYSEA
MEKK2wt confirm = raises or lowers MEK5 binding to wildtype human MEKK2, retest; shares compounds with MEKK3 PB1 HTS; bead flow cytometry, Alexa488-MEK5 binding to MEKK2 WT; actives lie on both sides; binding response (% of control), % at 10 µM; 2.4% of 5,900 active; in the data active = binding response below about 16% or above about 210%; inactive = in between
MEKK2mut-MEK5 = signal of MEK5 binding to mutant human MEKK2, retest; shares compounds with MEKK3 PB1 HTS; bead flow cytometry, Alexa488-MEK5 binding to MEKK2 mutant; percent response, % at 10 µM; 2% of 5,900 active; AID 1893; in the data active = percent response mostly above about 71%, no sharp cut-off; inactive = mostly below about 38%;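 also: higher means compound restores mutant binding toward wildtype level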
MEKK3 confirm = confirmation of inhibitors of MEK5 binding to human MEKK3. shares compounds with MEKK3 PB1 HTS. binding response (% of control), % at 10 µM. bead flow cytometry, Alexa488-MEK5 binding to MEKK3; hits give low values. 1.8% of 5,900 active;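 active = binding response below 72% of control, or above a set upper limit, though filed actives all read lower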;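 also: lower values mean stronger disruption of MEK5 binding to MEKK3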
Hits are given with their value; – = inactive; · = not tested or not shown; ! = repeats disagree; [ ] = another dose, or the depositor's remark.

SMILES | MEKK3 PB1 HTS | MEKK2 mut-MEK5 | MEKK2wt PB1 HTS | SKN-1 block | CendR NRP1 mod | MEKK2wt confirm | MEKK2mut-MEK5 | MEKK3 confirm
CCC(OC(=O)C1=Cc2ccccc2OC1)C(=O)NC1CCCC1 (stereo not drawn) | 126 | – | – | – | – | – | – | –
CCc1cc(C(=O)N=Nc2c(O)[nH]c3c(Br)cc(Br)cc23)c2ccccc2n1 | 139 | – | – | – | – | – | – | –
Cc1cc(C(=O)C(C)OC(=O)c2ccc(NC(=O)CC#N)cc2)c(C)n1-c1ccccc1 (stereo not drawn) | · | · | · | – | – | · | · | ·
CC(C)(C)S(=O)(=O)/C(C#N)=C/c1cccn1S(=O)(=O)c1ccccc1 | · | · | · | – | – | · | · | ·
CN(C)CCN(C)C1CN(Cc2ccc([N+](=O)[O-])cc2)S(=O)(=O)C1 (stereo not drawn) | · | · | · | – | – | · | · | ·
CCc1cccc(C)c1NC(=O)COC(=O)CSCc1ccccc1 | · | · | · | – | – | · | · | ·
O=C1CCc2ccc(OCCCCN3CCN(c4cccc(Cl)c4Cl)CC3)cc2N1 | – | – | 177! | – | – | 1.0[inhibitor] | – | 1.0
CN(C(=O)CSc1nnc(Cc2cccs2)n1C1CC1)C1CCS(=O)(=O)C1 (stereo not drawn) | · | · | · | – | – | · | · | ·
COCOCCn1cc(CN2CCS(=O)(=O)N(Cc3ccc(-c4ccc(OC)cc4)cc3)C(C(C)C)C2=O)nn1 (stereo not drawn) | · | · | · | – | – | · | · | ·
CCOc1ccc(N2CC(C(=O)Nc3nnc(C4CCCCC4)s3)CC2=O)cc1 (stereo not drawn) | – | – | – | – | – | · | · | ·
CCCCOC(=O)Nc1cc(C)c(Cl)cc1OC | – | – | – | – | – | · | · | ·
Cc1nc(C)c(C(=O)Nc2cccc(Cl)c2)o1 | 77[inhibitor] | – | – | – | – | – | – | –
C/C(=N\OC(=O)c1ccc(Br)cc1)c1ccccn1 | – | – | – | – | – | · | · | ·
COc1ccc(C(=O)NCCN2CCOCC2)cc1S(=O)(=O)Nc1ccc(C)cc1 | · | · | · | – | – | · | · | ·
Cc1ccc(N(CC(=O)NCc2ccco2)C(=O)CCC(=O)Nc2ccccn2)cc1C | – | – | – | – | – | · | · | ·
CN(CC(=O)Nc1cccc2c1CCCC2)S(=O)(=O)c1ccccc1 | 80[inhibitor] | – | – | – | – | – | – | –
CC(=O)N=c1c(C#N)cc2c(=O)n3ccccc3nc2n1Cc1ccccc1 | 135 | – | – | – | – | – | – | –
Cc1ccc(F)c(S(=O)(=O)NC(=O)C2(C)CCN2C(=O)C/C=C/c2ccccc2)c1 (stereo not drawn) | · | · | · | – | – | · | · | ·
CNCCCC12CCC(c3ccccc31)c1ccccc12 | – | – | 137! | – | – | – | – | –
O=C(Nc1ccc2nn(-c3ccccc3)nc2c1)c1ccco1 | – | – | – | – | – | · | · | ·
Cc1ccc2oc(=O)c3cc(C(=O)NCCCN4CCCCCC4)sc3c2c1 | – | – | – | – | – | · | · | ·
CCCCCc1ccc(OCCCC[n+]2ccc(C)cc2)c(CCCCC)c1 | – | – | 186 | – | – | – | – | –
O=C(NC1CCCC1)C1c2ccccc2OCC(=O)N1CCc1ccccc1 (stereo not drawn) | · | · | · | – | – | · | · | ·
CCO[C@H]1OC(C(=O)NCc2nc3ccccc3[nH]2)=C[C@@H](C2CC2)[C@@H]1CCCO | 1.0[inhibitor] | – | 2.0[inhibitor] | – | – | – | – | –
Cc1c(N=N/C(C(=O)Nc2ccccc2)=C(/O)c2ccccc2)c(=O)n(-c2ccccc2)n1C | – | – | – | – | – | · | · | ·
SMILES | MEKK3 PB1 HTS | MEKK2 mut-MEK5 | MEKK2wt PB1 HTS | SKN-1 block | CendR NRP1 mod | MEKK2wt confirm | MEKK2mut-MEK5 | MEKK3 confirm
Cc1nnc2sc(-c3ccc(NC(=O)c4ccc(-c5ccc(Cl)cc5Cl)o4)cc3)nn12 | 77[inhibitor] | – | – | – | – | – | – | –
Cc1cc(C)n(CCC(=O)N=Nc2c(O)[nH]c3ccccc23)n1 | – | – | – | – | – | · | · | ·
CCCC1(c2ccccc2)NC(=O)N(CC(=O)Nc2cc(C)on2)C1=O (stereo not drawn) | 65[inhibitor] | – | – | – | – | – | – | –
CCn1c(SCC(=O)N2CCN(c3ccc(Cl)cc3)CC2)nc2ccccc2c1=O | – | – | – | – | – | · | · | ·
O=C(OC(C(=O)NC1CCCC1)c1ccncc1)C1=Cc2ccccc2OC1 (stereo not drawn) | – | – | – | – | – | · | · | ·
COC(=O)c1cccc(Nc2ncnc3ccc(C)cc23)c1 | – | – | – | – | – | · | · | ·
O=C(NN=C1c2ccccc2-c2ccccc21)c1ccccc1Br | 4.0[inhibitor] | – | 8.0[inhibitor] | – | – | – | – | –
O=C(CSc1nnc2c(n1)[nH]c1ccc(F)cc12)N1CCOCC1 | – | – | – | – | – | · | · | ·
O=[N+]([O-])c1ccc(CN2CC(N3CCC(Cc4ccccc4)CC3)CS2(=O)=O)cc1 (stereo not drawn) | · | · | · | – | – | · | · | ·
O=S(=O)(NC1=NCCCCC1)c1ccc(Cl)cc1 | – | – | – | – | – | · | · | ·
O=C(NC1CCN(Cc2ccccc2)CC1)c1ccccc1 | – | – | – | – | – | · | · | ·
Cc1cc(C(=O)N/N=C/c2cc(N=Nc3ccccc3)ccc2O)n[nH]1 | 38[inhibitor] | – | – | – | – | – | – | –
Cc1nc(C)c(C(=O)NCc2ccc(Cl)cc2)o1 | 76[inhibitor] | – | – | – | – | – | – | –
CCOC(=O)c1ccc(-n2c(C)nc3c(cnn3-c3ccccc3Cl)c2=O)cc1 | 124 | – | – | – | – | – | – | –
O=C(CN1CCOCC1)NNc1c2ccccc2nc2ccccc12 | 40.0[inhibitor] | – | 37.0[inhibitor] | – | – | – | – | –
COc1ccc2[nH]c(=O)c(CNC3CCCCC3)cc2c1 | 78[inhibitor] | – | – | – | – | – | – | –
CCOC(=O)N1CCN(C(=O)c2ccc3c(=O)n(CCc4ccccc4)c(=O)[nH]c3c2)CC1 | 125 | – | – | – | – | – | – | –
O=C(CSc1nc(C2CCCCC2)nc2ccccc12)NCc1ccco1 | 2.0[inhibitor] | – | -1.0[inhibitor] | – | – | – | – | –
CCOC(=O)[C@@H]1[C@H]2COc3cc(OC)ccc3[C@@H]2N2C(=O)N(c3ccccc3)C(=O)[C@@]12C | · | · | · | – | – | · | · | ·
CC(/C=N/Nc1ncc(C)c(=O)[nH]1)=C\c1ccccc1 | 140.0 | – | – | 41.4 | – | – | – | –
Cc1ccc(NC(=O)CNC(=O)c2ccco2)cc1 | – | – | – | – | – | · | · | ·
CS(=O)(=O)N(Cc1ccccc1)c1ccc(C(=O)NCC2CCCO2)cc1 (stereo not drawn) | 123.0 | – | – | – | – | – | – | –
